# Experimental data published in PubChem BioAssay (Tox21).
# Inconclusive results are not listed. Entries that show only a call come without a potency. Values without a mark were called inactive. Calls of active or inactive are those of the source. The call rests on the fitted dose curve; in most records, active means well fitted curve in the direction sought with a large enough effect in the repeat runs; inconclusive means weak or mixed curves; inactive means no such curve, though single readings can be large; an effect the other way counts as inactive or inconclusive.
# Columns and labels:
# [1] = qHTS assay to identify small molecule agonists of the RXR signaling pathway - cell viability counter screen (AID 1159529);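 further: HEK 293T cells carrying an RXR-alpha UAS beta-lactamase reporter; nearly all actives have a fitted effect of over 50% in size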
# Outline: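 Viability read-out for the RXR-alpha agonist qHTS: luminescent CellTiter-Glo signal after 30 min at RT. HEK 293T bla reporter cells, 2% charcoal-stripped FBS, 16 hr compound incubation; tetraoctyl ammonium bromide as cytotoxic control.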
# [2] = qHTS assay to identify small molecule antagonists of the retinoid acid receptor (RAR) signaling pathway - cell viability counter screen (AID 1159551); further: nearly all actives have a fitted effect of over 35% in size
# Outline: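 Measured by luminescent ATP detection, viability reflects C3RL4 cells treated 6 h at 37 C with test chemicals in the presence of 1 uM (final) retinol.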
# [3] = qHTS assay to identify small molecule agonists of the retinoic acid receptor (RAR) signaling pathway (AID 1159553); conditions: C3RL4 RARE luciferase reporter, agonist, 6 h; activation: at 73.3 µM (top of the series)
# Outline: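 6 hr compound exposure (DMSO vehicle) of overnight-plated C3RL4 RARE-luc cells at 37 C; luminescence quantified after 30 min RT with luciferase reagent.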
# [4] = qHTS assay to identify small molecule antagonists of the estrogen related receptor (ERR) signaling pathway from Tox21 library - cell viability counter screen (AID 1224834); further: nearly all actives have a fitted effect of over 30% in size; further: potency means the concentration at half of the fitted maximal effect
# Outline: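 Seeded ERR cells were rested 6 h at 37 C/5% CO2 before compounds, positive and negative controls or DMSO were added. Incubation continued for 17.5 h, and viability was then quantified by CellTiter-Fluor fluorescence.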
# [5] = molecular target: Luciferin 4-monooxygenase (Photinus pyralis) (UniProt P08659); assay: qHTS assay to identify small molecule inhibitors of firefly luciferase (AID 1224835); further: nearly all actives have a fitted effect of over 25% in size; further: potency means the concentration at half of the fitted maximal effect
# Chain of Luciferin 4-monooxygenase (Photinus pyralis) (P08659 whole entry, looked up): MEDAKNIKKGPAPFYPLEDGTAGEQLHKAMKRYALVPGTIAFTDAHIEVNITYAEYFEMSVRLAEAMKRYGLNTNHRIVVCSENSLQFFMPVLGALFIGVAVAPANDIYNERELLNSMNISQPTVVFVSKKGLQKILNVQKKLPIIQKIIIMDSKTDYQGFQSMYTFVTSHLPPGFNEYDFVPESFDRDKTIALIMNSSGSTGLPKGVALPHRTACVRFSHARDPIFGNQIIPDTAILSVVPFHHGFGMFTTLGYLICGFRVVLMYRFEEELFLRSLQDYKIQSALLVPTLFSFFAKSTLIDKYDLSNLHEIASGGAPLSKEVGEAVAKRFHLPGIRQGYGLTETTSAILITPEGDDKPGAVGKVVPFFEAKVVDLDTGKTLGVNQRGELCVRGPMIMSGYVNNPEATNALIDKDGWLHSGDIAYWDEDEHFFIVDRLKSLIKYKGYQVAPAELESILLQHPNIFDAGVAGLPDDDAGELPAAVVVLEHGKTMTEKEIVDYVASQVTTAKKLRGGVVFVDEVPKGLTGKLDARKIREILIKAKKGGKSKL
# Outline: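 Quantitative HTS format; KM concentrations of both substrates. Purified P. pyralis FLuc activity quantified from luminescence images.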
# [6] = qHTS assay to identify small molecule agonists of the constitutive androstane receptor (CAR) signaling pathway - cell viability counter screen (AID 1224836); further: nearly all actives have a fitted effect of over 45% in size
# Outline: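 Multiplexed viability check: HepG2-CYP2B6-hCAR cells, 15-point compound dosing, 0.75 uM PK11195 final, 23 h at 37 C, CellTiter-Fluor fluorescence.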
# [7] = qHTS assay to identify small molecule antagonists of the constitutive androstane receptor (CAR) signaling pathway - cell viability counter screen (AID 1224837); further: nearly all actives have a fitted effect of over 45% in size
# Outline: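 To flag cytotoxic false antagonists, HepG2 hCAR/CYP2B6-2.2kb cells were treated 23 hr with 15-concentration compound series and 50 nM CITCO at 37 C/5% CO2; CellTiter-Fluor fluorescence was the measured end point.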
# [8] = molecular target: Nuclear receptor subfamily 1 group I member 3 (Homo sapiens) (UniProt Q14994); assay: qHTS assay to identify small molecule antagonists of the constitutive androstane receptor (CAR) signaling pathway (AID 1224838);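 further: HepG2 cells stably expressing hCAR with CYP2B6 luciferase reporter stimulated by CITCO; nearly all actives have a fitted effect of over 40% in size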
# Chain of Nuclear receptor subfamily 1 group I member 3 (Homo sapiens) (Q14994 whole entry, looked up): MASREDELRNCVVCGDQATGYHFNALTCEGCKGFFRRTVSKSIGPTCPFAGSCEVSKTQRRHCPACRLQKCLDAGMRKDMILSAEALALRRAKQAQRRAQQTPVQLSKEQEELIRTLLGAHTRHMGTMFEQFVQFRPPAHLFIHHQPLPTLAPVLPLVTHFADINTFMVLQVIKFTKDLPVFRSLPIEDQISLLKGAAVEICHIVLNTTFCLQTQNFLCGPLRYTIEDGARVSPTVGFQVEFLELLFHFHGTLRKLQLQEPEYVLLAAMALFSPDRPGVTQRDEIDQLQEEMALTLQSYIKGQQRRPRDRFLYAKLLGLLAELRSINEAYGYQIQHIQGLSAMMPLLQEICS
# Outline: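 Human hepatoma HepG2 cells expressing hCAR and a CYP2B6 promoter (2.2 kb) luciferase construct; compound titration (15 points) with 50 nM CITCO final, 24 h at 37 C/5% CO2; luminescence via ONE-Glo after 30 min at room temperature.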
# [9] = molecular target: Nuclear receptor subfamily 1 group I member 3 (Homo sapiens) (UniProt Q14994); assay: qHTS assay to identify small molecule agonists of the constitutive androstane receptor (CAR) signaling pathway (AID 1224839);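 further: HepG2 cells stably carrying human CAR and a CYP2B6 luciferase reporter; nearly all actives have a fitted effect of over 15% in size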
# Outline: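 Using human hepatoma HepG2 cells engineered with hCAR and a CYP2B6-2.2kb reporter, 15-concentration compound series were incubated 24 h alongside PK11195 at 0.75 uM final, with luminescence quantified afterwards.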
# [10] = qHTS assay to identify small molecule antagonists of the retinoic acid receptor (RAR) signaling pathway (AID 1159552; further: nearly all actives have a fitted effect of over 50% in size)
# Outline: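 Using a RARE-driven luciferase construct in C3RL4 cells, retinol at 1 uM final provided the agonist stimulus while compounds were co-applied. After 6 hours at 37 C, luminescence was recorded to flag inhibitors of retinol signaling.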
smiles,measurement,setting,value
CCOC(=O)OCC/C(SC(=O)OCC)=C(\C)N(C=O)Cc1cnc(C)nc1N,outcome,[1],inactive
same,outcome,[2],inactive
same,Potency,[3],inactive
same,Potency,[4],inactive
same,Potency,[5],inactive
same,outcome,[6],inactive
same,Potency,[7],inactive
COc1ccc(N=Nc2cc(C)c(N=Nc3ccc(S(=O)(=O)O)cc3)cc2OC)cc1,outcome,[1],inactive
same,outcome,[2],inactive
same,Potency,[3],inactive
same,Potency,[4],19.3 µM (active)
same,Potency,[5],44.8 µM (active)
same,Potency,[8],inactive
same,Potency,[9],inactive
Cc1cccc(Nc2ccncc2S(=O)(=O)NC(=O)NC(C)C)c1,outcome,[1],inactive
same,outcome,[2],inactive
same,Potency,[3],inactive
same,Potency,[4],inactive
same,Potency,[5],inactive
same,outcome,[6],inactive
same,Potency,[7],inactive
OC(CCN1CCCCC1)(c1ccccc1)c1ccccc1,outcome,[1],inactive
same,outcome,[2],inactive
same,Potency,[3],inactive
same,Potency,[4],inactive
same,Potency,[5],inactive
same,outcome,[6],inactive
same,Potency,[7],inactive
C[C@@H]1C[C@H]2[C@@H]3C[C@H](F)C4=CC(=O)C=C[C@]4(C)[C@@]3(F)[C@@H](O)C[C@]2(C)[C@@]1(O)C(=O)CO,outcome,[1],inactive
same,outcome,[2],inactive
same,Potency,[3],inactive
same,Potency,[4],inactive
same,outcome,[6],inactive
same,Potency,[7],inactive
same,Potency,[8],inactive
same,Potency,[9],inactive
CN(C)CCCNCCC#N,outcome,[1],inactive
same,outcome,[2],inactive
same,Potency,[10],inactive
same,Potency,[4],inactive
same,Potency,[5],inactive
same,outcome,[6],inactive
same,Potency,[7],inactive
same,Potency,[8],inactive
same,Potency,[9],inactive
O=C(Nc1cccc(C2=NCCN2)c1)Nc1cccc(C2=NCCN2)c1,"activity change, negative = cytotoxicity",[1],12.6% [at 15.8 µM]
same,"activity change, negative = cytotoxicity",[2],1.4% [at 19 µM]
same,Potency,[3],inactive
same,"viability change, negative = cytotoxic",[4],1.33% [at 19 µM]
same,"activity change, negative = inhibition",[5],-1.49% [at 23.6 µM]
same,"viability change, negative = cytotoxic",[6],0.131% [at 19 µM]
same,"activity change, negative = cytotoxicity",[7],1.51% [at 19 µM]
OCCCCCCCl,outcome,[1],inactive
same,Potency,[10],inactive
same,Potency,[3],inactive
same,Potency,[4],inactive
same,Potency,[5],inactive
same,outcome,[6],inactive
same,Potency,[7],inactive
CN[C@@H]1[C@H](O)[C@H](NC)[C@H]2O[C@@]3(O)C(=O)C[C@@H](C)O[C@H]3O[C@@H]2[C@H]1O,outcome,[1],inactive
same,outcome,[2],inactive
same,Potency,[3],inactive
same,Potency,[4],inactive
same,Potency,[5],inactive
same,outcome,[6],inactive
same,Potency,[7],inactive
O=C1CC[C@H](C(=O)N2CCCCC2)N1,outcome,[1],inactive
same,outcome,[2],inactive
same,Potency,[3],inactive
same,Potency,[4],inactive
same,Potency,[5],inactive
same,outcome,[6],inactive
same,Potency,[7],inactive
C=C(C)C(=O)OC,outcome,[1],inactive
same,outcome,[2],inactive
same,Potency,[10],inactive
same,Potency,[4],inactive
same,outcome,[6],inactive
same,Potency,[7],inactive
same,Potency,[8],inactive
same,Potency,[9],inactive
CCC(O)C(C)(C)C (stereo not given),outcome,[1],inactive
same,outcome,[2],inactive
same,Potency,[3],inactive
same,Potency,[4],inactive
same,Potency,[5],inactive
same,outcome,[6],inactive
same,Potency,[7],inactive
CC(CC(=O)O)CC(C)(C)C (stereo not given),outcome,[1],inactive
same,outcome,[2],inactive
same,Potency,[10],inactive
same,Potency,[4],inactive
same,Potency,[5],inactive
same,outcome,[6],inactive
same,Potency,[7],inactive
same,Potency,[8],inactive
same,Potency,[9],inactive
Cn1c(=O)c2c(ncn2CC2OCCO2)n(C)c1=O,outcome,[1],inactive
same,outcome,[2],inactive
same,Potency,[10],inactive
same,Potency,[4],inactive
same,Potency,[5],inactive
same,Potency,[7],inactive
same,Potency,[8],inactive
Nc1nc(=O)n([C@@H]2O[C@H](CO)[C@@H](O)[C@@H]2F)cc1I,outcome,[1],inactive
same,outcome,[2],inactive
same,Potency,[3],inactive
same,Potency,[4],inactive
same,Potency,[5],inactive
same,outcome,[6],inactive
same,Potency,[7],inactive
same,Potency,[9],inactive
Nc1ccc(S(=O)(=O)Nc2ccccn2)cc1,outcome,[1],inactive
same,Potency,[4],inactive
same,Potency,[5],inactive
same,outcome,[6],inactive
same,Potency,[7],inactive
same,Potency,[9],inactive
CCC(=O)c1ccc(O)cc1,outcome,[1],inactive
same,Potency,[4],inactive
same,Potency,[5],inactive
same,outcome,[6],inactive
same,Potency,[7],inactive
same,Potency,[8],inactive
same,Potency,[9],inactive
